Compounds with a hit are over-represented: about 4.1% of the library has one in this group of screens.
Mdm2-MdmX inh = inhibitors of human Mdm2/MdmX interaction; inhibition, % at 8 µM; O15151+Q00987; SaOS-2 split-luciferase Mdm2/MdmX complementation, luminescence; 330,000 compounds, 3% hits;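 active means inhibition of at least 50% at 8 µM in the primary screen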
Target sequence (O15151 whole entry, looked up): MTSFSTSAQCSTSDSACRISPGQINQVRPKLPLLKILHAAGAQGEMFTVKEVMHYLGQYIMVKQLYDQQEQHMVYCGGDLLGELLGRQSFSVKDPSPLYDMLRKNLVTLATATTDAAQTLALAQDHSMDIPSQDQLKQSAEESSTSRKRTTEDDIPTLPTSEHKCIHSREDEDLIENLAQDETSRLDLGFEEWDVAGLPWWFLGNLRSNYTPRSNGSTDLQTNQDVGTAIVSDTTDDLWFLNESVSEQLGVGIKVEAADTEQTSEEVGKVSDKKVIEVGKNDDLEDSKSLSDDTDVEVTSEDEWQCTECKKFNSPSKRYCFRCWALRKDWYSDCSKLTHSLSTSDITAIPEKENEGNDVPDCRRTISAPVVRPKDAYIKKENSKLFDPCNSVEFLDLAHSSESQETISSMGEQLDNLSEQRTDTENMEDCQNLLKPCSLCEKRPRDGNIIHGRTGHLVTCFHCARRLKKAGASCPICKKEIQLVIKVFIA
Target sequence (Q00987 whole entry, looked up): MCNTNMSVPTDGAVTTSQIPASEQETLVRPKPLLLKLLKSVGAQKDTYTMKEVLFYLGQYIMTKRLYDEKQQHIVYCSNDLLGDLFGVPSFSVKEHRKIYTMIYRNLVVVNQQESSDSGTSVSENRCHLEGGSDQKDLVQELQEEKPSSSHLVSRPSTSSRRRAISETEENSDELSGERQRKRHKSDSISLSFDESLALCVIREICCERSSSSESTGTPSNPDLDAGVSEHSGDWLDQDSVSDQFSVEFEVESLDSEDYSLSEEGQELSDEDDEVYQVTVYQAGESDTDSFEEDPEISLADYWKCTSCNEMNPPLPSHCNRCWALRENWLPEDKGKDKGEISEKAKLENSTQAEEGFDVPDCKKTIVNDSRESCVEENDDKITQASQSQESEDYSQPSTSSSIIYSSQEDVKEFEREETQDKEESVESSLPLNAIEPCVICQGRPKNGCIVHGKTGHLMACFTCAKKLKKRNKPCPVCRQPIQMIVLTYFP
Gli-Sufu block = blocks Gli-Sufu signaling in a luciferase reporter | Sufu-KO-LIGHT fibroblasts, Gli luciferase reporter luminescence | inhibition, % at 5 µM | 340,000 compounds, 0.74% hits;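 active means inhibition above about 55%, limit read from the data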;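 further: 0% = DMSO-treated cells and 100% = wells with medium but no cells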
KLF5 inhibitor = suppresses KLF5 promoter-driven expression | inhibition, % at 5 µM | AID 1700 | DLD-1 KLF5 promoter-luciferase reporter, luminescence | 290,000 compounds, 0.23% hits;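 active means inhibition above a per-plate limit of that plate's mean compound inhibition plus 3 SD, cut at about 60% in these data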;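 further: 0% = DMSO wells and 100% = LY294002 at 200 µM; higher means less KLF5 promoter-driven luciferase light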
697 NFkB inh = inhibitors of the PMA/ionomycin-induced NF-kB reporter in 697 B cells. 697 B-cell NF-kB luciferase reporter, 16 h. inhibition, % at 4 µM. 330,000 compounds, 0.33% hits. AID 435022; in the data active means inhibition above about 35%
aSyn UTR inh = 5' untranslated region of α-synuclein, MLPCN primary screen | alpha-synuclein 5'UTR reporter, inhibitor activity | inhibition, % (tested at 7.5 µM) | 300,000 compounds, 0.82% hits; in the data active means inhibition above about 60%; inconclusive means no clear call, values can overlap the other calls;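 further: H4 neuroglioblastoma cells stably carrying SNCA 5'UTR luciferase fusion; 0% = DMSO wells and 100% = positive control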
Jurkat NFkB inh = lowers PMA/ionomycin-induced NF-kB signal in Jurkat cells; PMA/ionomycin-induced NF-kB luciferase reporter, luminescence; inhibition, % at 4 µM; 330,000 compounds, 0.53% hits; in the data active means inhibition above about 50%
Mdm2 MdmX conf = human Mdm2/MdmX binding inhibition, confirmed; shares compounds with Mdm2-MdmX inh; luminescent assay; inhibition, % at 8 µM; 10,000 compounds, 55% hits; AID 489028; in the data active means inhibition above about 40%
Full FLuc ctr = inhibits full-length luciferase, flagging false Mdm2/MdmX hits; shares compounds with Mdm2-MdmX inh; 6,200 compounds, 77% hits; inhibition, % at 8 µM; SaOS-2 full-length luciferase counterscreen, luminescence;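 active means mean inhibition at 8 µM reaching about 37%, which flags the compound as non-specific, limit read from the data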;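 further: p53-null SaOS-2 cells with luciferase driven by a doxycycline-inducible promoter; compound on cells about two nights before reading with doxycycline added after day one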
Starred values were filed as active, the others as inactive; ? = inconclusive; · = no result given.

SMILES | Mdm2-MdmX inh | Gli-Sufu block | KLF5 inhibitor | 697 NFkB inh | aSyn UTR inh | Jurkat NFkB inh | Mdm2 MdmX conf | Full FLuc ctr
O=C(c1ccc(S(=O)(=O)c2cccc(Cl)c2)c([N+](=O)[O-])c1)N1CCN(Cc2ccccc2)CC1 | 94.2* | 13.1 | 10.4 | -9.2 | -8.2 | 18.0 | 85.1* | 57.7*
C=CCn1c(SCc2c(C)noc2C)nc2cc(C(=O)O)ccc2c1=O | 22.0 | 0.3 | -6.3 | 2.2 | 0.3 | 8.4 | · | ·
Cc1sc2ncnc(Nc3ccccc3)c2c1C | 11.9 | 0.3 | -20.2 | -7.3 | 7.6 | 2.6 | · | ·
COc1ccccc1C(=O)Nc1ccccc1N1CCOCC1 | 0.6 | 16.5 | 3.5 | 15.1 | 17.9 | 14.3 | · | ·
C=C(C)Cn1c(SCC(=O)N/N=C/c2c(O)ccc3ccccc23)nc2ccccc2c1=O | 82.6* | 6.2 | -19.2 | 8.6 | -6.7 | 1.0 | 56.3* | 31.4
O=C(N/N=C/c1ccccc1)c1n[nH]c2c1CCCC2 | -79.4 | -100.9 | -81.1 | -119.1 | -87.5 | -45.3 | · | ·
NC(=O)CSc1nnc(-c2ccccn2)n1Cc1ccco1 | -5.3 | 2.5 | 6.2 | -13.7 | 13.6 | -9.3 | · | ·
C1=C(CCNC2=NCCCCC2)CCCC1 | -25.7 | 3.8 | -25.0 | -21.1 | -6.8 | -7.0 | · | ·
CC(OC(=O)Cn1cnc2c1c(=O)n(C)c(=O)n2C)C(=O)NC(C)c1ccc(Cl)cc1Cl (stereo not given) | 9.3 | -5.8 | · | 1.0 | 6.8 | 19.6 | · | ·
CCC1CCCCN1CCCNC(=O)c1cc2c(=O)oc3ccc(C)cc3c2s1 (stereo not given) | 53.5* | 27.1 | -18.0 | -10.8 | 9.4 | -17.1 | 2.8 | ·
CC(C)c1ccc2[nH]c(O)c(N=NC(=O)c3cccc(S(=O)(=O)Nc4ccccc4Cl)c3)c2c1 | 18.6 | -19.4 | -34.3 | -18.3 | -19.6 | -9.0 | · | ·
CCC(=O)N1CCc2cc(S(=O)(=O)N3CCN(c4ccccc4)CC3)ccc21 | 54.9* | 4.3 | -16.6 | -23.9 | -8.6 | 27.5 | -18.0 | ·
CSc1ncccc1C(=O)Nc1nc2ccc(Oc3ccccc3)cc2s1 | 16.5 | -14.9 | -18.4 | -31.2 | -30.8 | -20.9 | · | ·
CCCCOC(=O)Cn1c2ccc(OC)cc2c2nc3ccccc3nc21 | 74.5* | 5.0 | -8.6 | -4.5 | 4.0 | 14.2 | 19.8 | ·
Cc1ccc(NC2CCCN(C(=O)c3cc4ncccn4n3)C2)cc1C (stereo not given) | -13.3 | -9.4 | -25.9 | -2.8 | 13.7 | 9.4 | · | ·
Cc1c(Cl)cccc1NS(=O)(=O)c1c(C(=O)N2CCOCC2)c(C)n(C)c1C | -1.0 | -12.9 | -26.0 | -8.8 | -7.7 | -8.0 | · | ·
COc1cccc(-c2ccc(C#N)c(SCC(=O)NCc3ccco3)n2)c1 | 28.1 | 10.2 | -15.3 | -37.3 | -18.8 | -14.1 | · | ·
COc1ccc(-c2nsc3c(N4CCCCC4)ncnc23)cc1 | 66.1* | 41.1 | -24.4 | -217.3 | 85.4* | -3.4 | 70.2* | 54.8*
COc1ccc(CCNC(=O)c2cc3c(=O)n4ccccc4nc3n(CCCN3CCOCC3)c2=N)cc1 | 54.5* | 27.6 | -24.7 | -16.5 | -38.5 | 35.2 | 12.6 | ·
Cc1cc(C)c(S(=O)(=O)N(C)CC(=O)NCc2ccncc2)c(C)c1 | 2.6 | 14.3 | -0.8 | 9.8 | 27.5 | 5.2 | · | ·
Cc1ccc(-c2nc3ccccc3o2)cc1NC(=S)NC(=O)/C=C/c1ccco1 | 54.9* | -4.3 | -26.1 | -52.2 | -32.9 | -38.4 | 30.3 | ·
COc1ccc(/C=N/Nc2cc(C)nc3ccc(Br)cc23)cc1 | 97.5* | 19.5 | -54.8 | -6.7 | 99.9* | 31.3 | 24.6 | ·
O=C(NC(c1ccccc1)c1ccccc1)c1cccc(S(=O)(=O)NCc2ccccc2)c1 | 14.3 | -0.7 | -8.3 | 31.3 | 0.1 | -0.3 | · | ·
CN(C)CCCn1c(SCC(=O)Nc2nc(-c3cccc(Br)c3)cs2)nc2ccccc2c1=O | 100.3* | 15.4 | -5.5 | -5.3 | -32.5 | 7.6 | 55.6* | 115.1*
Cc1ccc(NC(=O)c2ccc(NCCCN3CCC(C)CC3)c([N+](=O)[O-])c2)cc1F | 60.1* | 9.3 | -21.0 | 18.9 | 15.7 | 23.3 | 54.9* | 46.8*
SMILES | Mdm2-MdmX inh | Gli-Sufu block | KLF5 inhibitor | 697 NFkB inh | aSyn UTR inh | Jurkat NFkB inh | Mdm2 MdmX conf | Full FLuc ctr
O=c1oc(-c2ccccc2Br)nc2ccccc12 | 64.7* | -0.2 | -33.4 | 12.6 | -28.0 | 1.9 | 50.1* | 47.2*
COc1ccc(C(=O)O/N=C(\N)Cc2cccs2)cc1OC | 86.1* | -5.4 | -7.3 | -65.3 | -1.0 | 4.3 | 50.9* | 68.2*
Cn1c(=O)c2c(SCC(=O)Nc3cccc(F)c3)nc(-c3ccco3)nc2n(C)c1=O | 100.4* | 2.4 | -46.2 | 22.0 | -20.0 | 5.8 | 20.0 | ·
C/C(CC(=O)NCc1ccco1)=N\NC(=O)c1ccc([N+](=O)[O-])cc1Cl | -0.1 | 3.7 | -9.3 | 12.4 | 9.3 | -5.0 | · | ·
FC(F)(F)c1ccc(C2[C@H]3CN(Cc4ccc(-c5ccccc5)cc4)[C@H](c4ccccc4)C34CC2(c2cccnc2)C4)cc1 (stereo not given in full) | 53.5* | 11.2 | · | -3.7 | 21.1 | 8.4 | 38.3 | 58.5*
CCN(CC)C(=O)[C@H]1CC(CC(=O)NCC23CC4CC(CC(C4)C2)C3)C(=O)N2CCc3c([nH]c4ccc(OC)cc34)[C@]12C (stereo not given in full) | 64.5* | 3.9 | · | -1.2 | · | · | 16.5 | ·
Cc1cccc(C(=O)NC(C(=O)Nc2nc(-c3ccccn3)cs2)C(C)C)c1 (stereo not given) | 74.4* | 15.8 | 26.0 | -4.0 | 81.4* | 9.1 | 57.0* | 30.7
Cc1cc(S(=O)(=O)NCCC2=CCCCC2)ccc1Br | 12.1 | -10.1 | · | -4.1 | 3.0 | -9.4 | · | ·
CCOC(=O)c1ccc(N(CCC2CO2)S(=O)(=O)c2ccc(C)cc2)cc1 (stereo not given) | · | 23.1 | · | · | · | · | · | ·
O=[N+]([O-])c1cccc(-c2csc(N/N=C/c3cccc(O)c3)n2)c1 | 31.8 | 17.9 | 8.4 | -15.1 | -216.1 | -18.6 | · | ·
CC1(C)Cc2c(sc(NC(=O)c3ccc(S(=O)(=O)N4CCCCCC4)cc3)c2C(N)=O)C(C)(C)N1 | 84.7* | 8.5 | -28.1 | -20.8 | -3.2 | 10.8 | 17.2 | ·
CCOC(=O)N1CCC(N2C(=O)c3ccc(C(=O)Nc4cccc(OC)c4)cc3C2=O)CC1 | 30.9 | 7.3 | -5.5 | -15.1 | -5.6 | 8.3 | · | ·
COC(=O)c1sc(N)c(C(=O)OC)c1COC(=O)[C@@H](NS(=O)(=O)c1cccc(Cl)c1)C(C)C | 54.5* | -5.7 | 6.7 | 3.4 | 13.0 | -2.8 | 27.7 | ·
Nc1c(C(=O)NC2CCCC2)c2nc3ccccc3nc2n1/N=C/c1ccco1 | 72.8* | 2.4 | -19.9 | 7.7 | -3.6 | 9.2 | 9.2 | ·
S=c1[nH]nc(-c2ccco2)n1/N=C/C(Cl)=C/c1ccccc1 | 61.9* | -27.6 | -110.1 | -245.3 | -172.0 | -42.9 | -39.1 | ·
O=C(N/N=C/c1c(O)ccc2ccccc12)c1ccc(CO)nc1 | 69.0* | 17.0 | 40.7 | -10.6 | 51.0 | 35.4 | 65.9* | 36.1*
COc1ccc(CNC(=O)COc2ccc(C(=O)c3ccc(F)cc3)cc2)cc1 | 60.9* | -4.8 | -1.7 | 13.6 | -13.2 | 21.6 | 46.9* | 88.9*
COc1ccc(Nc2nc(-c3cccs3)nc3ccccc23)cc1S(=O)(=O)N1CCOCC1 | 85.5* | -0.2 | · | 9.3 | -4.4 | 27.1 | 82.4* | 57.2*
